Results taken from the supplement of paper PMC12632987.
Over roughly 4,500 sequences, “median log2 fold change of GCK-ALFA target abundance (FLAG IP / Myc IP barcode read proportion)” has its median near 0.078; the lowest 2% begin near -0.6. This is one part of a sample in which the lowest values are shown more often than they occur.

B1: GBRAP_74_6512 (protein)
chain: MEELLAKLKEAAEAKDVDKLVALALEIAETGDKETIEKAAEIVVAFVEANLDTLTPEELEKLSDALATLADKLMELGGDSEVVNRVAETAVALEKKLLAL
B2: GBRAP_52_5860 (protein)
chain: MVEEALEKLRKAVEAMKAGKEEEAEKILKEIVENFDEETILAAAEAFAKEMATATPEEAEAAFRTAEMLGKILEEAGFDEEVVTLIEDTIGAAVARVEAA
B3: GBRAP_139_3742 (protein)
chain: SEMEKKVEEAAKKVAELKDDPEAVADYLTETIASVDEETAEKIARAAVEVLADLPVEERLALDDLILDKLEEAGVDEDKITIVEAELNGGLARHAYAEEL
B4: GBRAP_139_3708 (protein)
chain: SALEEKVAEAKELTKETLENPEESIKKIVELLLSVSEEDLEVVVKAIAETLSEFPLDTAEELADKLLEEVKKRSKDEDKVNIVEAVLNGALARKAYEEEL
B5: GBRAP_80_6860 (protein)
chain: DEARLAAARARLKALLPEAAALIDEVVAIAKELGVPNADIADLLDALAELAEVDPELAKELLEELLEDLREEKEAGDAENALATVRGYAGEALMEAEELE
B6: GBRAP_95_7064 (protein)
chain: EEDLEIAEDLIDTAEDLVEIGLYEQAARAAKAAVEELKEIGYTGELALRAAEVLVKVAEATGNEEAAELAKEVLEEIRKAGGDEKKIEELEKRLEKALKK
B7: GBRAP_52_6171 (protein)
chain: SAEKARKMAEELLEAIKAGDEEKVKKILEEIAKNYTDEEIAAMLREVAKRVPSLSPEDQERVVEAALELEDIAVKAGHDENVLQIEVARVAAAAYDALQA
B8: GBRAP_53_6396 (protein)
chain: AEKEIKEGLKELEALIKRVKADPTLDPKEVAKEASALFKALVAAGAPEEELVKLAKELAEAVKAKGLGVEVSTALAKAAAEAGAEEVQYVFTEAAVEDLE
B9: GBRAP_160_4238 (protein)
chain: SEEIEKLREEITDEAELLLDVLLESPKSQWPAYARAFAGDIVQIVEENENVSDETEEKVAELADEMVAELVAARDASPEELAALLERFVERIVKTVEEGV
B10: GBRAP_128_3427 (protein)
chain: STAAKVAEVEALLEAMLTADAAEAAALARRIAALMLASDLETVEAMVEVILSMLPKFTAEQLEILADALREARPEFTPEKQLLVSEVEVAALNEAEEKEE
B11: GBRAP_160_4711 (protein)
chain: MEVKEKLKKYVEEEFEEAKELIKGESIEQRAIIVEGTIGEIIMELFEEEEASDELIDEVDKIGDELVETILANPDLTEEEIEELIEKAEEEIKKAIDKYV
B12: GBRAP_39_5693 (protein)
chain: EEDEENEDHVSYLQALAAKRLYETGISLEEATKEAKKILEEEAKRNPELKELLEELIKLAEEKGDEAKEVLIGVAVLIEEGEPKEEIKEHIEKAIKYFKK
B13: GBRAP_95_7034 (protein)
chain: EDDKLALESALEVAVAAAELGDEEAAARALKEALELLKKAGKVKLDPELLKETIEVIREVGVKKLPKEEVLELLELLKESAETEEVKKLAEEAIEEVKKR
B14: GBRAP_74_6536 (protein)
chain: SEEKEKVIKEINEAETIEEAIEITEKVLETDDKELARAAVQELLLKAAERKDELTLEEAERLVEVIVRAFEKNGIVVETREEAEALNTVLTKALELEEKA
B15: GBRAP_166_4984 (protein)
chain: MEEELVEELKKYLEELAEKMKEAGPEERQELVAEAAERLAEAREKGLSREKLGELVEYLLRLAREVGIPISAVEGALSILADLDEEEIDILDEAARRVAA
B16: GBRAP_128_3314 (protein)
chain: MDEERLEEAREIVERMKEADLEELAELTRRLAELLGTLTPEERDIVAEIFREGLKELSAEKLDVVADVLREVRPSLDPETANVVADLEVEALNEAVEKEE
B17: GBRAP_74_6519 (protein)
chain: EEELLAALEAAAAAGDAATAVALARRIVAEGSLEAVERAARIMVAFVERHADALSPEELEAVADALAELADELMLRGGDSEVVLAVARAAVALEERRRAL
B18: GBRAP_128_3579 (protein)
chain: SVEEVRAEVRALLEAMKTADAAEQKAIATEIATRFTTLTPEERRAAAETIEELLPELSAEQLDILADALRAARPTADPEAANLLADVEVAALNEALEKEE
B19: GBRAP_160_4226 (protein)
chain: METVEKIVKVFRDTFLEALELIEGESAEERAVILDVAVGEVILEVSEIEEATDEMEEVVDKKAEALAAALLAAADASAAERRALVDKAAAELRKELEKIE
B20: GBRAP_184_5358 (protein)
chain: EVRHLSVTVETKEEAVEKLAEAREEIRASGLPTVLVVELKNADLETVETVMELLAELREEGLIERGIVVVDDDRSEEEIDKMVELADRYGVDLVVAIPEE
B21: GBRAP_159_3958 (protein)
chain: MEELEKRVKEAKEKAKDNPEVVKLIEEVYDLIKEGEDAETIADFTVGSIVTLDVTPEEARLVLSVLPEETRRLAAEDLAYLAEELGREDLAAAARAILEE
B22: GBRAP_128_3325 (protein)
chain: MNEERIKEAEEIIKEIVKADVEEAKKLTEELLKLMETMTDEERDIVVEIMEKELEKLDAEKLDAIADTIRELQPTLDPLTARYAAEIEVEALNLAEEKEE
B23: GBRAP_160_4149 (protein)
chain: SEELKKLIKEIKEITEEAIKLMEGETPEEAKVIAKVALGEIVMLVESNEEVSEETEEKVGEIADEAEEYLDENPDLTVEEIKELLKKAGEEVIKIIEEEL
B24: GBRAP_160_4147 (protein)
chain: SAELKALIEEIREITEEAIKLMEGETPEEAKVIARVALGEIVMLVFSNEAVSEETEEEVGEVADEAEAHLRANPDLTVEEIKAILREAGEEVIEIIEKEV
B25: GBRAP_52_5941 (protein)
chain: SSSRLKEIAEELIKLALAGDEEGLRKKAREIAKTYSDEEILAIAKEIAKMAKEAPKEDLDAYFRLMEILTEELEKEGRSEELISEIEGLMAKAMYENELK
B26: GBRAP_160_4588 (protein)
chain: MESLEKMKEIVREELEEAKEMIVGETAEQRATIVLGAGGEIVMELSENPEASDELEDEVLKIADEAADTILANPNITEEEFNALLDEMEKKMIEAIEKHL
B27: GBRAP_11_2927 (protein)
chain: KKEKIKEIAELAEELAEAADRLIAEGTDNEELRKKLEELLEKLVELVKEYGDEADKKDAEHMRELWEKAKADPANAVQYLTELRNEARVLSGIYLLEYDE
B28: GBRAP_139_3733 (protein)
chain: SADDAAVAEVVALTKRSVETGGALVAEIADALNALDEDTADRAAEAMAEVLETQPFDVAEALFDALIDTLLTEHKNEDLATIVEAAANRALARIAVREEA
B29: GBRAP_52_6365 (protein)
chain: MLEEAVELLRKAVEATLAGKEEEAEEILKEIVENFSDETIVKAVERLAEEVATKTLEEAEAFLDTAIRLADIMLEAGRDEAKADEIEAIAAKAYSAVLAK

Each binder was assayed against GABARAP, O95166 (assay: median log2 fold change of GCK-ALFA target abundance (FLAG IP / Myc IP barcode read proportion) (log2 ratio); each designed protein is fused to an ALFA-tag nanobody in HEK293 cells to bring the named protein to FLAG-tagged glucokinase (GCK); Myc marks an untargeted standard; higher = target protein stabilised (more abundant)). Settings: target protein: 3xFLAG-MCP-GCK-ALFA reporter; HEK293 landing pad (RPLP).
Experimental: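 LABEL-seq trans screen in HEK293 landing-pad cells. Each de novo designed 100-aa effector handle, binding the indicated effector (E3 ligase, DUB or autophagy protein), is fused to a constant NbALFA target handle and induced with 2 ug/mL doxycycline. A FLAG-MCP-GCK-ALFA target and a Myc-MCP standard reporter were transfected, and after 48 h circRNA barcodes were recovered by anti-FLAG and anti-Myc IP and sequenced. The value is the median across barcodes (at least 3 per design) of log2(FLAG/Myc read-proportion ratio), with the two transfection replicates pooled. Negative values mean degradation and positive values mean stabilisation of the target.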

Chain of GABARAP, O95166 (O95166 whole entry, the tested form may be a part): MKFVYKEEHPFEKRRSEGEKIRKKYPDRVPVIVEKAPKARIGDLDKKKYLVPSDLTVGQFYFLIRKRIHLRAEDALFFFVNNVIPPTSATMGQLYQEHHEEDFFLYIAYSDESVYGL

Binder | median log2 fold change
B1 | 0.23
B2 | 0.165
B3 | 0.187
B4 | 0.163
B5 | -0.593
B6 | 0.373
B7 | -0.631
B8 | 0.274
B9 | -0.458
B10 | 0.18
B11 | -0.152
B12 | 0.24
B13 | 0.352
B14 | -0.769
B15 | 0.23
B16 | 0.162
B17 | -0.0734
B18 | 0.177
B19 | -0.651
B20 | -0.0422
B21 | 0.0598
B22 | 0.156
B23 | -0.271
B24 | -0.617
B25 | 0.165
B26 | -0.211
B27 | 0.134
B28 | 0.133
B29 | -0.000301
